Data taken from ChEMBL document CHEMBL3988442, “University of Dundee, Small-Polar-MMV Screening Library” (2021).
For some of these results: Entries with a potency or affinity are not part of this list.

Assays:
Parameters in all cases: scale not given: direction of the effect not stated beside the values
[1] = target: Protein translocase subunit SecA (Escherichia coli (strain K12)) (UniProt P10408); test: Assay to Identify E. coli SecA ATPase Inhibitors; type: functional; settings: 30 µM
[2] = target: T1, Ubiquitin-activating enzyme e1, putative (Leishmania donovani (strain BPK282A1)) (UniProt E9BSI1); test: Leishmania donovani Ubiquitin Activating Enzyme (LdE1); type: functional; settings: 30 µM
T1 sequence (whole entry): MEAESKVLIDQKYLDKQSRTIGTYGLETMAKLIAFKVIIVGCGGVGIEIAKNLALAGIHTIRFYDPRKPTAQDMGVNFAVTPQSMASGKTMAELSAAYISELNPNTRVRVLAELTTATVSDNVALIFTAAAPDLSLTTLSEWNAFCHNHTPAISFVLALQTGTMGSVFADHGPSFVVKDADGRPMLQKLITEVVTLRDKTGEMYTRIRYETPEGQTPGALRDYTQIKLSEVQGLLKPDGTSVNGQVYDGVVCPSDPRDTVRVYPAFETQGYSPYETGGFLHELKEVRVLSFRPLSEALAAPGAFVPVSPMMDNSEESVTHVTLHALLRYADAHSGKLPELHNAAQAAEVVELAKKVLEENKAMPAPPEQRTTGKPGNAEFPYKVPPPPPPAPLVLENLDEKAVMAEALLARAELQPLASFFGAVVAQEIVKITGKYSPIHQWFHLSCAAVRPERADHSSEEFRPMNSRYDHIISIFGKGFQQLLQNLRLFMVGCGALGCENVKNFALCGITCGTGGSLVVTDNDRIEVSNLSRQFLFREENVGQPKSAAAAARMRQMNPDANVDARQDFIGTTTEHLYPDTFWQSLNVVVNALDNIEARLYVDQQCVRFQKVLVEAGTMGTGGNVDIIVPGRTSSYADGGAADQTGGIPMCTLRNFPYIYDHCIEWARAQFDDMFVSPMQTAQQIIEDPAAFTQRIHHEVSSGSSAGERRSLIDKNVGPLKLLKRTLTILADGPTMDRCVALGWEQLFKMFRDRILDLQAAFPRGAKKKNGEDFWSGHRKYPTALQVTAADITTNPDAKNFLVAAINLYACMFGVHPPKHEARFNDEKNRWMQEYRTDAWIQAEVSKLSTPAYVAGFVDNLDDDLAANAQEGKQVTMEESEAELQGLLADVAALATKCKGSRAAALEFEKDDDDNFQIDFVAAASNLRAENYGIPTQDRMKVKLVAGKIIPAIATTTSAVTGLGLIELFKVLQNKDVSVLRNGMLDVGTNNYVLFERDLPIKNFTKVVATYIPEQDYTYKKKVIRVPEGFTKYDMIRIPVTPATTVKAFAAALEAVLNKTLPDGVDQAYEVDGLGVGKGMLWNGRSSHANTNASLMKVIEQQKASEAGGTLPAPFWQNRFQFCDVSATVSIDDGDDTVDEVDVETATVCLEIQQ

[3] = target: AMP-activated protein kinase, AMPK (Homo sapiens) (UniProt P54646+O43741+P54619+Q9UGJ0+Q9Y478+Q13131+Q9UGI9); test: AMP-dependent Kinase enzyme assay. An in vitro enzyme assay that detects ADP turnover that is directly proportional to AMPK activity. This uses naive AMPK that is activated during the assay with MK-8722; type: functional; settings: 30 µM
[4] = target: Sialic acid-binding Ig-like lectin 9 (Homo sapiens) (UniProt Q9Y336); test: Hs-Siglec9 ALPHAscreen SOP 20170721; settings: 10 µM
[5] = test system: Trypanosoma cruzi; test: Trypanosoma cruzi phosphomannomutase and mannose-1-phosphate guanylyltransferase assay; type: functional; settings: 10 µM
[6] = target: T2, Arginase-2, mitochondrial (Homo sapiens) (UniProt P78540); test: in vitro enzyme assay to detect the production of urea directly proportional to the activity of Arginase II; type: functional; settings: 33.3 µM; further: in the data most compounds retested in dose-response had high values
T2 sequence (whole entry): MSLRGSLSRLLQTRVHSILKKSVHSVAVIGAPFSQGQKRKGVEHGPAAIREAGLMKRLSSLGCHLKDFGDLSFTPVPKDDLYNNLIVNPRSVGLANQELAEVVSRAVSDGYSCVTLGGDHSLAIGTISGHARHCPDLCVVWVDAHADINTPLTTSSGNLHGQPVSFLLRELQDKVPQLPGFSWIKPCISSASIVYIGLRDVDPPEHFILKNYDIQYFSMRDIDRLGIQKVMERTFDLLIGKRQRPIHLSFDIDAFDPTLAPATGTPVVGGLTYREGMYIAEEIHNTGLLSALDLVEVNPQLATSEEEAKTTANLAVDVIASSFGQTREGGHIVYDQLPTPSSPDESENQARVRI

[7] = target: T3, Proteasome subunit beta (Trypanosoma cruzi) (UniProt O96673); test: Trypanosoma cruzi proteasome chymotrypsin-like activity (TcProtChymo) assay.; further: in the data most compounds retested in dose-response had high values; type: functional; settings: 9.37 µM
T3 sequence (whole entry): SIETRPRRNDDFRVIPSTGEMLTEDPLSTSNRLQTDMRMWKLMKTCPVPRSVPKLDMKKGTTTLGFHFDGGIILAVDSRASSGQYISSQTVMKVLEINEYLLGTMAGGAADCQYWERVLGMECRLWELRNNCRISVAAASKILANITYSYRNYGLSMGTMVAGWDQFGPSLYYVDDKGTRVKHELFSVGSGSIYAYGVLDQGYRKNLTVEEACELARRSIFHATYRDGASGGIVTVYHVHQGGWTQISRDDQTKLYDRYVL

[8] = species: Homo sapiens; test: To identify inhibition of the IFN signalling (Jak-Stat) pathway via expression of an eGFP reporter gene under the control of an IFN-stimulated response element (ISRE) containing MxA promoter.; type: functional; settings: 30 µM
[9] = target: T4, Tyrosyl-tRNA synthetase, putative (Trypanosoma cruzi (strain CL Brener)) (UniProt Q4DSP6); test: Trypanosoma cruzi tyrosyl tRNA synthetase (TcYRS) _High Tyrosine SOP; type: functional; settings: 30 µM; further: in the data most compounds retested in dose-response had high values
T4 sequence (whole entry): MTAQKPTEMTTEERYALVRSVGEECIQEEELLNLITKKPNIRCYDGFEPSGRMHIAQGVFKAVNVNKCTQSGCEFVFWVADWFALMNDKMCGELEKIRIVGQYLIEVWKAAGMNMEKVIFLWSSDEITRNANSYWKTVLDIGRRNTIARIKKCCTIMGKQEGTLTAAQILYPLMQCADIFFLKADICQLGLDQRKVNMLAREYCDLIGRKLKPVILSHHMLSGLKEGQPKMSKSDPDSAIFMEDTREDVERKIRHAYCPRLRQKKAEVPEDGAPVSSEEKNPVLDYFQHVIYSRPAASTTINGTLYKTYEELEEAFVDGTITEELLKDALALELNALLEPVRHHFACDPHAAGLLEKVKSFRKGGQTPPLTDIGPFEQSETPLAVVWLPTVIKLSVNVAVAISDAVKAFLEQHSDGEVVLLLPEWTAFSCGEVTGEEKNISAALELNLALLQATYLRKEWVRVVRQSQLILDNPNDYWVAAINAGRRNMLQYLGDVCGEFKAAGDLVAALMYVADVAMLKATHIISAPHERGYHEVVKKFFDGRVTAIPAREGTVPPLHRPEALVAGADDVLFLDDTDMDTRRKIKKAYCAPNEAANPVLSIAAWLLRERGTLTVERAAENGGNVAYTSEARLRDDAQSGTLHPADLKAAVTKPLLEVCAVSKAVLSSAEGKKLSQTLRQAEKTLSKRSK

[10] = target: T4, Tyrosyl-tRNA synthetase, putative (Trypanosoma cruzi (strain CL Brener)); test: Trypanosoma cruzi tyrosyl tRNA synthetase (TcYRS) SOP; type: functional; settings: 30 µM
[11] = target: Chromo domain-containing protein 1 (Saccharomyces cerevisiae (strain ATCC 204508 / S288c) (Baker's yeast)) (UniProt P32657); test: ScCHD-1 Enzyme Inhibition Assay; type: functional; settings: 30 µM; further: in the data most compounds retested in dose-response had high values
Chain of Chromo domain-containing protein 1 (Saccharomyces cerevisiae (strain ATCC 204508 / S288c) (Baker's yeast)) (P32657 whole entry, the tested form may be a part): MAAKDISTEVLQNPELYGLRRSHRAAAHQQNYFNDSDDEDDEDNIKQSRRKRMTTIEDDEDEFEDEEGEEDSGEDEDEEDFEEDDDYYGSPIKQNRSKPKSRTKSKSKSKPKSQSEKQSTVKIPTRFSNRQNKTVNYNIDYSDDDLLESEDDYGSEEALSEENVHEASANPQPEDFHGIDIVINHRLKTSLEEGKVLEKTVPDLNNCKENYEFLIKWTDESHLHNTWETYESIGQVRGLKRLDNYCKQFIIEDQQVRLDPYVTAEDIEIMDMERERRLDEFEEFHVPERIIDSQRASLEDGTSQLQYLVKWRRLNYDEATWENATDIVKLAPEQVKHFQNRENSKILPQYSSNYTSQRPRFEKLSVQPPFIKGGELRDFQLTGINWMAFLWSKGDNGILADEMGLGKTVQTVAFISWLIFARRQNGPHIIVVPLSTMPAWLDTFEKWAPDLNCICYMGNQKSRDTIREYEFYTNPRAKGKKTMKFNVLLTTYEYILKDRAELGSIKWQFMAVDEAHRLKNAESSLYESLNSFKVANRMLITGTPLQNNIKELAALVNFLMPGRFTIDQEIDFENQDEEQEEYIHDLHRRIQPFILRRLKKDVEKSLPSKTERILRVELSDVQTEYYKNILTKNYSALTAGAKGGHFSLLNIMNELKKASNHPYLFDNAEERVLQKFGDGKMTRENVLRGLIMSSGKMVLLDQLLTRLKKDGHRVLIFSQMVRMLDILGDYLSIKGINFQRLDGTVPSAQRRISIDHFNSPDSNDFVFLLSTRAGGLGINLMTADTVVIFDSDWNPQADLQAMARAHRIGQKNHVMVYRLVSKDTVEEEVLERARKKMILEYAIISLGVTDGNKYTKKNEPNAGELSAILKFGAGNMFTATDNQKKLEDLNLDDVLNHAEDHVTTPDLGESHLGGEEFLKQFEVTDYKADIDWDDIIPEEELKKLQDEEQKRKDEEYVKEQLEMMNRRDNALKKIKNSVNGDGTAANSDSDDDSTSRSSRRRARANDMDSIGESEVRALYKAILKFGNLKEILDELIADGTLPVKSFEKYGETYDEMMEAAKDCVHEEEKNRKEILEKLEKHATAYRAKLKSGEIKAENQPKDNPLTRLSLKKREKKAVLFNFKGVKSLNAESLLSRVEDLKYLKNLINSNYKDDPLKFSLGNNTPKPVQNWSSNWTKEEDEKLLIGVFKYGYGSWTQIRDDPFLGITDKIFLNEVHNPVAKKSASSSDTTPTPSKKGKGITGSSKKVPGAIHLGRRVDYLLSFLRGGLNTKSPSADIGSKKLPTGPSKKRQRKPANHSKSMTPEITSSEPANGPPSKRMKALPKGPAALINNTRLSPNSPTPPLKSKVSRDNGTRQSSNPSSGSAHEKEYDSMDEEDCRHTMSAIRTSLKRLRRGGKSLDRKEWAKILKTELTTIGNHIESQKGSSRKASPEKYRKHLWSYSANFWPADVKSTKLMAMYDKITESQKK

Chain of Sialic acid-binding Ig-like lectin 9 (Homo sapiens) (Q9Y336 whole entry): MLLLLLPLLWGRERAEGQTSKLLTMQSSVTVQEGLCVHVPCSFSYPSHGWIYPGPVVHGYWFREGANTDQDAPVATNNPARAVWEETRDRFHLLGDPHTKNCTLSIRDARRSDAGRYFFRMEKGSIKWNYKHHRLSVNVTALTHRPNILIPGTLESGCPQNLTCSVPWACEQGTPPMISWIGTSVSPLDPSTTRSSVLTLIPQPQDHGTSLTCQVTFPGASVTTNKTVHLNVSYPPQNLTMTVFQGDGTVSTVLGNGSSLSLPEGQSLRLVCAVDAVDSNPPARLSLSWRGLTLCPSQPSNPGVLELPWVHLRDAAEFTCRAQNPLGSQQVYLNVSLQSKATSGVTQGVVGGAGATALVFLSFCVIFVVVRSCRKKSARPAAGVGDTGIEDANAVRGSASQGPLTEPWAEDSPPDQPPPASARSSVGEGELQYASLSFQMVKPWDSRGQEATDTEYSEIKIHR
Chain of Protein translocase subunit SecA (Escherichia coli (strain K12)) (P10408 whole entry): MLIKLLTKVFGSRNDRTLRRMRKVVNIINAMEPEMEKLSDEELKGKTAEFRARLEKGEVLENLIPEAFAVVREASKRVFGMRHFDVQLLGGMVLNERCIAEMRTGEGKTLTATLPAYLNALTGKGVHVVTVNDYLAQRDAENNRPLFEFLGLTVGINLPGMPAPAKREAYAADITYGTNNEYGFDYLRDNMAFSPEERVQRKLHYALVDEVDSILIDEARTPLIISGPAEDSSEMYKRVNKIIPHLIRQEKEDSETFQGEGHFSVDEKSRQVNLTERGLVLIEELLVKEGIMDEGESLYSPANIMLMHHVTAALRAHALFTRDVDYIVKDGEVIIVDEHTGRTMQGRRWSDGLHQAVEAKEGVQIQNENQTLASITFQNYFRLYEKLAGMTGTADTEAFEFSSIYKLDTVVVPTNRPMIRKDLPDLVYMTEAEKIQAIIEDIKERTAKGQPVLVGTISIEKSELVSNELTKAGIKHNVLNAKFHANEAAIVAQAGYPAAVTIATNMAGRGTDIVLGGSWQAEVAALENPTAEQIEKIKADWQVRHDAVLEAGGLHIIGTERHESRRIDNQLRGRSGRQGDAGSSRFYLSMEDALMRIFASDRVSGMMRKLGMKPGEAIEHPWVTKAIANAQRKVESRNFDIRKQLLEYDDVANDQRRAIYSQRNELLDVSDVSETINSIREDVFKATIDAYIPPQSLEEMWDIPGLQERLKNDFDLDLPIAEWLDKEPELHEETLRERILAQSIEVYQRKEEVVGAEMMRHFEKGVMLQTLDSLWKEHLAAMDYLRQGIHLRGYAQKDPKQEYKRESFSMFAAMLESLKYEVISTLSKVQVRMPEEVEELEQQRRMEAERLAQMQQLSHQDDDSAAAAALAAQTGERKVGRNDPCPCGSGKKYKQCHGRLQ

SMILES | Percent Effect [1] | Percent Effect [2] | Percent Effect [3] | Percent Effect [4] | Percent Effect [5] | Percent Effect [6] | Percent Effect [7] | Percent Effect [8] | Percent Effect [9] | Percent Effect [10] | Percent Effect [11]
COC(=O)c1ccc2ccn(CC3CCNC3)c(=O)c2c1 (stereo unspecified) | -1.56% | 24.7% | -24.1% | 16.4% | 4.31% | 2.27% | 21.8% | 6.65% | 6.45% | 20% | -5.95%
CCc1ncc2c(n1)CN(CC(=O)NCCOc1ccccc1)CC2 | -4.72% | 7.89% | -23.5% | -1.72% | 1.21% | -1.44% | -5.84% | -22.3% | 11.3% | 6.17% | 1.38%
Cn1cc(CN2CC[C@@H]3[C@@H](CCC(=O)N3CCc3c[nH]cn3)C2)cn1 | -4.59% | 5.48% | -4.95% | 7.16% | 7.14% | -4.79% | 5.05% | -5.47% | 1.04% | 6.17% | -0.897%
Cc1nc(N2CC[C@@H](NC(=O)c3cnccn3)[C@H](O)C2)c2ccsc2n1 | 0.273% | 8.11% | -4.4% | 15.3% | 2.7% | 3.33% | 2.41% | 46.9% | 5.82% | 19.5% | -3.51%
Cc1ccc(CN2CC(C(=O)N3CCCC3)C3(CCOCC3)C2)s1 (stereo unspecified) | 0.462% | 0% | 0.717% | 0.63% | -5.41% | -54.3% | 2.05% | 5.33% | 2.08% | 0% | -4.71%
CC(C)c1nccn1C1CCCN(C(=O)c2cnc[nH]2)C1 (stereo unspecified) | -5.4% | 10.5% | -5.59% | 16.2% | 5.32% | 0.719% | 10.1% | -0.618% | 5.42% | 16.1% | -3.38%
Cc1ccc(C2CCCCCN2Cc2cn(C)nc2C)cc1 (stereo unspecified) | -2.53% | 5.2% | 1.3% | 6.91% | 4.83% | 1.94% | 5.92% | -15% | 8.47% | 19.2% | -11.2%
CCc1nc(NCC(=O)N2CCOCC2)c2c(n1)c(C)nn2CC | -2.78% | 6.67% | 0.5% | 7.26% | -6.09% | -6.87% | 10.7% | -5.15% | 2.12% | 5.13% | -5.78%
CC(CN1CCN(C)CC1)NC(=O)c1cc(Cl)c2c(c1)OCO2 (stereo unspecified) | -11.8% | 1.39% | 140% | -0.639% | 0.68% | 1.77% | 8.42% | -2.86% | 6.32% | 10.3% | -2.31%
CCOc1cccc(NS(=O)(=O)c2cc(C)c(C(=O)O)s2)c1 | -6.74% | 8.11% | -13.3% | 45.6% | 7.72% | 19.1% | 6.27% | -0.127% | -10.8% | -3.7% | -13.9%
CC(C)Nc1ncc(CN2C[C@@H](CN3CCC(O)CC3)[C@@H](CO)C2)cn1 | -5.5% | 2.67% | -4.76% | 7.2% | 2.43% | -0.521% | 12.2% | 8.53% | 4.92% | 11.1% | -8.5%
